Nrf2 ARE act: qHTS of Nrf2 Activators; AREc32 ARE-luciferase reporter (MCF7-derived line), luminescence, 24 h; Potency, µM (series often up to 46.1 µM), actives largely listed as activators; 410,000 tested, 0.31% active; AID 624171, 2012; also: nearly all actives have a fitted effect of over 65% in size
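For detection, Steady-Glo was added and plates sat 30 min at RT; before that, AREc32_Fluc cells grown overnight in OPTI-MEM/5% FBS had been treated with 23 nL compound for 24 hr at 37 deg C.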
Nrf2 inh: Nrf2 qHTS screen for inhibitors; A549 ARE-Fluc reporter, luciferase luminescence, 18-24 h; Potency, µM (titrated, usually from 46 µM), actives largely listed as inhibitors; 360,000 tested, 2.1% active; AID 504444, 2011; also: nearly all actives have a fitted effect of over 60% in size
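Reporter: ARE-Fluc in A549. Exposure: 18-24 h, 37 °C, 5% CO2, 5% FBS OPTI-MEM. Readouts: fluorescent cytotoxicity (CellTiter-Fluor), then luminescent Nrf2 signal after BugLite.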
B2AR arrestin: qHTS assay of beta-arrestin-biased ligands of beta2-adrenergic receptor. Beta-2 adrenergic receptor (Homo sapiens), P07550. beta-arrestin recruitment to beta2AR, cell-based reporter. Potency, µM (titrated, usually from 46.1 µM), actives largely listed as activators. 330,000 tested, 0.02% active. AID 492947, 2010; also: nearly all actives have a fitted effect of over 65% in size
Target sequence (P07550 whole entry, looked up): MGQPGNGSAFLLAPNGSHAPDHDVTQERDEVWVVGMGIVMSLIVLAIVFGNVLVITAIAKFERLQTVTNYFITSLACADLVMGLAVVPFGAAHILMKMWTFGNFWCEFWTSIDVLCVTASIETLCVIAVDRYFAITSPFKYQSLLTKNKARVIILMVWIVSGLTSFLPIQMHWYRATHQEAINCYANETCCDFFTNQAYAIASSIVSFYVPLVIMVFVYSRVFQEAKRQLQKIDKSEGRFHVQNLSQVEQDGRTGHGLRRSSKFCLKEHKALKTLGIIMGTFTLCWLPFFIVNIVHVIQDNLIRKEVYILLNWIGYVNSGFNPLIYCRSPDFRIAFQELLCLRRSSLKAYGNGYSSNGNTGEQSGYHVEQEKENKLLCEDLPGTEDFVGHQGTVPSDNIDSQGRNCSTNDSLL
miR-21 act: qHTS Assay for Modulators of miRNAs and/orActivators of miR-21; HeLa miR-21 FLuc reporter, luciferase, 48 h; Potency, µM (highest dose often 38.3 µM), actives largely listed as activators; 340,000 tested, under 10 active; AID 2288, 2010;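 also: miR-21 action dims this reporter so a rising signal means less miR-21 action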
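HeLa cells stably expressing CMV-driven firefly luciferase with a downstream miR-21 binding sequence, endogenously expressing miR-21, were treated with titrations (up to about 40uM final) for 48 hours at 37 degree Celsius. Luciferase luminescence was read after lysis.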
A549 tox-1: Nrf2 qHTS screen for inhibitors: counterscreen for cytotoxicity. A549 ARE-Fluc cells, CellTiter-Fluor viability, 18-24 h. Potency, µM (highest dose often 46 µM), actives largely listed as inhibitors. 390,000 tested, 0.16% active. AID 504648, 2011
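A549 ARE_Fluc cells in 5% FBS OPTI-MEM were exposed to compounds in concentration-response for 18-24 h at 37 deg C. Viability was read by CellTiter-Fluor fluorescence (Ex 405/Em 525) after 30 min, before the luciferase read.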
FLuc counter 3: Nrf2 qHTS screen for inhibitors: Purified Fluc Biochemical Counterscreen for Hit Validation; Potency, µM (highest dose often 57.5 µM), usual class: inhibitors; shares compounds with Nrf2 inh; AID 720522, 2013; purified firefly luciferase, luminescence inhibition; 1,400 tested, 4% active; also: nearly all actives have a fitted effect of over 65% in size
A549 tox-2: Nrf2 qHTS screen for inhibitors: A549 ARE-Fluc Cytotoxicity Counterscreen for Hit Validation; Potency, µM (titrated, usually from 46.1 µM), actives largely listed as inhibitors; AID 720523, 2013; shares compounds with Nrf2 inh; 1,400 tested, 2% active; A549 ARE-Fluc cells, cytotoxicity counterscreen;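 also: cells exposed to compounds for 18 to 24 hours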
Nrf2 ARE inh: Nrf2 qHTS screen for inhibitors: Nrf2 A549 ARE-Fluc Confirmation Assay for Hit Validation; Potency, µM (top dose mostly 46.1 µM), usual class: inhibitors; shares compounds with Nrf2 inh; A549 ARE-firefly luciferase reporter, luminescence; 1,400 tested, 74% active; AID 720524, 2013; also: nearly all actives have a fitted effect of over 65% in size
A number is an active result; i = inactive; ? = inconclusive; nt = no result given; [ ] = dose if it differs, or a comment. Compounds with a hit are over-represented: about 2.2% of the library has one in this group of screens. Calls follow the shape of the dose curve; as a rule, active = well fitted curve in the direction sought with a large enough effect; inconclusive = small, poorly fitted or top-dose-only effect, or another doubt; inactive = no such curve, though single readings can be large; an effect the other way counts as inactive or inconclusive.

SMILES	Nrf2 ARE act	Nrf2 inh	B2AR arrestin	miR-21 act	A549 tox-1	FLuc counter 3	A549 tox-2	Nrf2 ARE inh
Cc1ccc(C[n+]2ccccc2)cc1	i	5.17µM	i	nt	i	i	i	20.6µM
O=C(COc1cccc(NC(=O)c2cccc([N+](=O)[O-])c2)c1)c1ccc(F)cc1	i	?	i	i	i	nt	nt	nt
CCN(CC)S(=O)(=O)c1cccc(NC(=O)CNc2cccc(S(=O)(=O)N3CCOCC3)c2)c1	i	1.3µM	i	nt	?	i	i	2.1µM
O=c1c2ccccc2nc2n1CCN2Cc1ccc(Cl)cc1	i	5.8µM	i	i	i	i	i	4.11µM
COc1ccccc1OC(=O)CCN1c2ccccc2Sc2ccccc21	i	i	i	i	i	nt	nt	nt
COc1ccccc1-[n+]1c(C)cc(/C=C2\Sc3ccccc3N2C)cc1C	i	4.1µM	i	?	?	0.54µM	?	0.26µM
CC(=O)O[C@]1(C(C)=O)CCC2C3C=C(C)C4=CC(=O)CC[C@]4(C)C3CC[C@@]21C (some centres undefined)	i	0.259µM	i	i	i	i	i	1.16µM
CCN1/C(=C/C=C/C=C/c2sc3ccccc3[n+]2CC)Sc2ccccc21	nt	nt	i	?	nt	nt	nt	nt
CN(C)/N=C/C=C1\CC/C(=C\c2ccc(Br)cc2)C1=O	i	i	i	i	i	nt	nt	nt
C=CCn1c(SCc2c(C)noc2C)nc2sc3c(c2c1=O)CCCC3	i	9.2µM	i	i	?	i	i	?
Cc1ccc(-c2n[nH]c(=S)n2/N=C/C=C/c2ccccc2[N+](=O)[O-])cc1	?	i	i	i	i	nt	nt	nt
COc1cc(C2CC(=O)c3c([nH]c(C(=O)OCCOC(C)C)c3C)C2)cc(OC)c1OC (centres undefined)	i	4.61µM	i	i	?	i	i	9.2µM
Cc1cc(/C=C2/SC(=S)N(c3cccc(Cl)c3)C2=O)c(C)n1-c1cccnc1	i	?	nt	nt	i	nt	nt	nt
CN(Cc1ccccc1)C1=CC(=[N+]2CCCCC2)CC(C)(C)C1	i	4.6µM	i	?	?	i	i	0.82µM
CC(=O)c1cccc(NC(=O)c2nc(-c3ccccc3)n(-c3ccccc3C)n2)c1	i	i	nt	i	i	nt	nt	nt
O=C1c2cccc3cc([N+](=O)[O-])cc(c23)C(=O)N1CCN1CCCC1	i	1.8µM	i	?	?	i	?	?
CC(CC(=O)Nc1ccc(Cl)c(S(=O)(=O)N2CCOCC2)c1)c1ccccc1 (centres undefined)	i	7.3µM	i	nt	i	i	i	3.3µM
Cc1nc2ccccc2n1Cc1ccc(Br)cc1	i	?	nt	nt	i	i	i	?
COc1cc(C2CC(=O)c3c([nH]c(C(=O)OCc4ccc(C)cc4)c3C)C2)cc(OC)c1OC (centres undefined)	i	2.31µM	nt	i	i	i	i	4.61µM
COc1ccc(-c2cccc(NS(=O)(=O)c3ccc(C)s3)c2)nn1	i	nt	nt	i	i	nt	nt	nt
CN(C)c1nc(-c2ccccn2)nnc1-c1ccccc1	i	?	i	i	?	i	i	11.6µM
Cc1c(N)cc[n+](CC(=O)c2ccccc2)c1C	i	4.11µM	i	i	i	i	i	14.6µM
O=c1oc2cc(O)ccc2cc1-c1nc2ccccc2o1	i	nt	nt	nt	nt	nt	nt	nt
COc1cc(Cl)c(C)cc1NC(=O)CC(c1ccc(F)cc1)N1Cc2ccccc2C1=O (centres undefined)	i	?	nt	i	i	nt	nt	nt
Cc1noc(C)c1CSc1nc2sc3c(c2c(=O)n1C)CCCC3	i	?	i	i	?	nt	nt	nt
SMILES	Nrf2 ARE act	Nrf2 inh	B2AR arrestin	miR-21 act	A549 tox-1	FLuc counter 3	A549 tox-2	Nrf2 ARE inh
O=c1c2ccccc2nc(-c2ccccc2)n1Cc1ccc(Cl)cc1	i	i	i	i	i	nt	nt	nt
CSc1ncc(C(=O)Nc2cc(Cl)ccc2C)c(-c2ccccc2)n1	i	i	nt	i	i	nt	nt	nt
Fc1cccc(Cl)c1CNCCSc1nnnn1-c1ccccc1	i	i	nt	i	i	nt	nt	nt
CC1=CC(=O)C2=C(C)CC[C@@H]3[C@H](OC(=O)[C@H]3C)[C@@H]12	i	6.5µM	i	i	i	i	i	6.5µM
COc1ccc(-c2nc(CSCC(=O)N3CCN(C)CC3)c(C)o2)cc1OC	i	i	i	i	i	nt	nt	nt
COc1ccc(OC)c(C2CC(=O)c3c([nH]c(C(=O)OCc4ccc(C)cc4)c3C)C2)c1 (centres undefined)	i	i	nt	i	i	nt	nt	nt
CC[n+]1c(/C=C2\Sc3ccccc3N2C)ccc2cccc(C)c21	i	3.7µM	i	?	?	i	6.5µM	2.6µM
CCC(=O)N1CCc2cc(S(=O)(=O)NC(CC(C)C)C(=O)Nc3cc(C)ccc3OC)ccc21 (centres undefined)	i	i	nt	i	i	nt	nt	nt
S=C(NN=Cc1ccccn1)N(Cc1ccccn1)Cc1ccccn1	i	?	nt	nt	i	?	?	2.31µM
C/C(=N/NC(=O)c1ccc(C(C)(C)C)cc1)c1ccccn1	i	5.8µM	nt	nt	?	11µM	?	?
Cc1ccc(S(=O)(=O)c2cccc(S(=O)(=O)N3CCCC3)c2)cc1S(=O)(=O)N1CCCC1	i	8.2µM	i	i	i	i	i	21µM
Cc1cc(C)c(NC(=O)c2sc3nc(C)cc(C)c3c2NC(=O)c2ccccc2)c(C)c1	i	i	nt	i	i	nt	nt	nt
Cc1ccc(/C=C/C(O)=C2/C(=O)N(C)C3(C)CC2c2ccccc2O3)cc1 (centres undefined)	?	?	i	?	i	nt	nt	nt
COc1cc(F)c(S(=O)(=O)N2CCN(S(=O)(=O)c3ccc(N)cc3)CC2)c(F)c1	nt	i	nt	nt	i	nt	nt	nt
CC1CCc2nc(-c3cc4ccc(O)cc4oc3=O)sc2C1 (centres undefined)	nt	2.31µM	nt	nt	?	0.0379µM	i	18.4µM
CCN1/C(=C/C=C/c2sc3ccccc3[n+]2CC)Sc2ccccc21	i	1.3µM	i	nt	i	?	12µM	2.6µM
O=S(=O)(c1ccccc1)N1CCN(S(=O)(=O)c2ccc3c(c2)OCCO3)CC1	nt	i	nt	nt	i	nt	nt	nt
C/C(=N\NC(=O)c1cc(-c2cccs2)nc2ccccc12)c1ccccn1	i	2.1µM	i	i	?	9.5µM	i	1.8µM
Cc1ccc2c(=O)cc(C(=O)Nc3ccc(S(=O)(=O)N4CCCCCC4)cc3)oc2c1C	i	i	nt	i	i	nt	nt	nt
Cc1nc2ccc(NC(=O)c3cccs3)cc2c(=O)n1Cc1ccc(Cl)cc1	i	4.6µM	i	i	?	i	?	16µM
O=C(/C=C/c1ccc(Cl)cc1)NC(=S)Nc1ccc(NC(=O)c2ccco2)cc1	i	0.82µM	i	i	i	i	i	0.82µM

High-throughput results: PubChem, National Center for Advancing Translational Sciences (NCATS)
